These results are taken from PubChem BioAssay.

Values joined by “and” are separate entries in the source; they are usually repeats but may differ in a detail not shown here. Identical values can stand only once. Some structures have more than one record in an assay (separate samples or runs), and their calls can disagree. Active and inactive are the calls of the source. Unless noted, no stated cut-off is given here; in the data, active means inhibition above about 80%; inactive means the rest.

The target of assay [1] is Mitogen-activated protein kinase 7 (Homo sapiens) (UniProt Q13164). The assay can be described thus: Gal4-ERK5 driven luciferase induction – cell-based, HTS, primary screen (AID 1508626;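 active means luciferase signal above three times the same-plate solvent-only control wells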;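 further: luciferase driven by Gal4-ERK5 fusion binding five Gal4 sites before minimal TATA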). Particulars: HeLa Gal4-ERK5 transactivation, 18 h, at 5 µM, stronger effect = higher value.
Chain of Mitogen-activated protein kinase 7 (Homo sapiens) (Q13164 whole entry, looked up, the tested form may be a part): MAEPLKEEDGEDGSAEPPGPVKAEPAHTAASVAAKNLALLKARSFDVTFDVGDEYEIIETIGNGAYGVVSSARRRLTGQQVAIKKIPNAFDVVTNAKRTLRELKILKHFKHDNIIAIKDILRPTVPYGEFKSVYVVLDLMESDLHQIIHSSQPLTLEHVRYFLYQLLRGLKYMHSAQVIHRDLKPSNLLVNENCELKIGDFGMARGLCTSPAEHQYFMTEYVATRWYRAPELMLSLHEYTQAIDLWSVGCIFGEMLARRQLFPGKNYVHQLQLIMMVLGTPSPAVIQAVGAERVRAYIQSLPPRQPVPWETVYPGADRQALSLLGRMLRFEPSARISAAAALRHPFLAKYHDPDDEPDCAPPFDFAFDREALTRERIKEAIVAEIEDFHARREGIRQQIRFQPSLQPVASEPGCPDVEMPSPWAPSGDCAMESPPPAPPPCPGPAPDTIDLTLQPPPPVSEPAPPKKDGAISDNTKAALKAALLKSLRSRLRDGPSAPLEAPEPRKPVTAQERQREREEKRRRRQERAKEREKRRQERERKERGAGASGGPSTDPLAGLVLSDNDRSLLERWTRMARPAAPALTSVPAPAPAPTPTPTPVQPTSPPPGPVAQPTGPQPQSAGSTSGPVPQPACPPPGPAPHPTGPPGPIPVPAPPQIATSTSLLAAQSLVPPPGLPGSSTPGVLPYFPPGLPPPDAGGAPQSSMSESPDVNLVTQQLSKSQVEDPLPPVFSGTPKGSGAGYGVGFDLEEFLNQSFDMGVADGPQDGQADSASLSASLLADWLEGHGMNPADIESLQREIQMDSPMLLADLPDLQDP
Assay [2] concerns the target NAD(+) hydrolase SARM1 (Homo sapiens) (UniProt Q6SZW1). The assay can be described thus: blocking NAD cleavage by SARM1 SAM-TIR – cell lysate, NAD-Glo luminescence (AID 1508614;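 active means compound whose remaining NAD level is above about 45 nM, limit read from the data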). Particulars: SAM-TIR HEK293T lysate NADase, at 1 µM, stronger effect = higher value.
Assay [3] can be described thus: growth inhibition, single agents and combos, LFS_MB_1R, cell-based, cisplatin or BGB combos, synergistic combos for chromothripsis tumors (AID 1671452).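 Further: cells exposed for 96 hours before readout.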 To be noted: LFS_MB_1R medulloblastoma cells, stronger effect = higher value.
Assay [4] can be described thus: growth inhibition, single agents and combos, CRL2098, cell-based, BGB or cisplatin IC20 combos, synergistic combos for chromothripsis tumors (AID 1671454).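 Further: cells exposed for 96 h before readout; 0% = vehicle DMSO and 100% = killing by high DMSO.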 To be noted: CRL2098 osteosarcoma cells, drug combinations, stronger effect = higher value.
The nature of assay [5]: growth inhibition, single agents and combos, HD-MB03, cell-based, BGB or cisplatin IC20 combos, synergistic combos for chromothripsis tumors (AID 1671455; in the data active means inhibition above about 83%;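 further: 0% = vehicle DMSO and 100% = high DMSO as cytotoxic control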). Particulars: HD-MB03 medulloblastoma cells, stronger effect = higher value.
Assay [6] in a line: growth inhibition, single agents and combos, UWB1.289, cell-based, BGB or cisplatin combos, synergistic combos for chromothripsis tumors (AID 1671456).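 Further: cells exposed to compound for four days; 0% = vehicle DMSO and 100% = killing by high DMSO.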 To be noted: UWB1.289 ovarian carcinoma cells, stronger effect = higher value.
A short description of assay [7]: growth inhibition, single agents and combos, LFS_MB_2R, cell-based, cisplatin combos, synergistic combos for chromothripsis tumors (AID 1671457).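 Further: cells exposed to compound for four days before readout.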 To be noted: LFS_MB_2R medulloblastoma cells, stronger effect = higher value.
Assay [8] is described as follows: UWB1.289_BRCA1 ovarian cancer growth, cell-based, BGB or cisplatin combinations (AID 1671459). Particulars: UWB1.289 BRCA1 ovarian carcinoma, drug combinations, stronger effect = higher value.
Assay [9] in a line: drug combination toxicity in non-malignant astrocytes – cell-based, BGB or cisplatin IC20 combos, cytotoxicity control for chromothriptic childhood tumor combination screen (AID 1671460).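 Further: cells exposed to compounds for 96 hours before viability readout; 0% = vehicle and 100% = killing control.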 To be noted: Human astrocytes, viability inhibition, drug combinations, at 0.5 µM, stronger effect = higher value.
The nature of assay [10]: CRL1545 cell growth, single agent and combined, cisplatin and BGB IC20 combos (AID 1671464).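 Further: cells exposed to compound for 96 hours before readout; 0% = vehicle DMSO and 100% = high DMSO killing control.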 To be noted: CRL1545 osteosarcoma cells, stronger effect = higher value.
A short description of assay [11]: P. berghei load reduction in hepatocytes – cell-based, HepG2, luciferase luminescence, HepG2 viability, primary screen (AID 624349; in the data active means parasite load remaining mostly below about 12%, no sharp cut-off; inactive means mostly above about 10%;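 further: 100% = mean of DMSO negative control wells on the same plate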). Particulars: P. berghei liver stage in HepG2, luciferase luminescence, concentration not given here; parasite load remaining: stronger effect = lower value; viability: measured here: HepG2 viability without parasites.
Assay [12] is described as follows: galactose survival enhancers in mitochondrial complex I cybrids – cell-based, galactose medium, ATP luminescence, primary screen (AID 1645843;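 active means z-score of at least 1.8 in each of two replicates, scored against plate mean and spread of sample wells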;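 further: positive z means more ATP and so rescue of galactose-driven cybrid death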). To be noted: complex I mutant cybrid cells, 72 h, stronger effect = higher value.
The mark [13] stands for this setting: measured here: combination with BGB IC40, at 0.05 µM.
Setting [14] is: measured here: combination with cisplatin, at 0.5 µM.
The mark [15] stands for this setting: measured here: combination with cisplatin, at 5 µM.
The mark [16] stands for this setting: measured here: combination with BGB at IC20, at 0.5 µM.
Setting [17] is: measured here: combination with cisplatin at IC20, at 0.5 µM.
The mark [18] stands for this setting: measured here: combo with BGB at IC20, at 0.5 µM.
[19] abbreviates: measured here: combo with cisplatin at IC20, at 0.5 µM.
Setting [20] is: measured here: inhibition with BGB combination, at 0.05 µM.
Setting [21] is: measured here: inhibition with cisplatin combination, at 0.05 µM.
The mark [22] stands for this setting: BGB combination, concentration series, at 5 µM.
The mark [23] stands for this setting: cisplatin combination, concentration series, at 5 µM.
[24] abbreviates: measured here: combo with BGB IC20.
The mark [25] stands for this setting: measured here: combo with cisplatin IC20.
The mark [26] stands for this setting: measured here: with BGB IC20 combination, at 0.5 µM.
Where [27] appears, read: measured here: with cisplatin IC20 combination, at 0.5 µM.

Chain of NAD(+) hydrolase SARM1 (Homo sapiens) (Q6SZW1 whole entry, looked up): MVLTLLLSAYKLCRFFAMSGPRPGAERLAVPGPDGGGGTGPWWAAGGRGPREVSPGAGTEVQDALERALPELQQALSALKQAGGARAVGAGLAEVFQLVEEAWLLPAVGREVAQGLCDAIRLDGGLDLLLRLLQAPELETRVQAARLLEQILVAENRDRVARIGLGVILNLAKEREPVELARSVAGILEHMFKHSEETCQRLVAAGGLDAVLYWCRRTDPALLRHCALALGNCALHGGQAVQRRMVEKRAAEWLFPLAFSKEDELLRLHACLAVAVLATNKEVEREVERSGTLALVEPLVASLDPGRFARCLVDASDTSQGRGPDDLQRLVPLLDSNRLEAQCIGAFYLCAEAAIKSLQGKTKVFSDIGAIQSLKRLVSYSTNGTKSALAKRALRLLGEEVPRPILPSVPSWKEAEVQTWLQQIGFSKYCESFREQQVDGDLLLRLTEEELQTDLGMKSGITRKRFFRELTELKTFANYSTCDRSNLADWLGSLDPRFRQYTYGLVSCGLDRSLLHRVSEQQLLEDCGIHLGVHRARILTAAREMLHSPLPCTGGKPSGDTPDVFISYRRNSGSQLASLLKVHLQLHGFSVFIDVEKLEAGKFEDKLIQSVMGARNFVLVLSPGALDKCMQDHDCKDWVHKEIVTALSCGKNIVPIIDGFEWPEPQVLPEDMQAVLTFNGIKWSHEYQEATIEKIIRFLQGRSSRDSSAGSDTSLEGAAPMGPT

Regarding `CC[C@H](/C=C/[C@@H](C)[C@H]1CC[C@H]2[C@@H]3CC=C4C[C@@H](O)CC[C@]4(C)[C@H]3CC[C@]12C)C(C)C`, the luciferase signal in [1] was 52 AU (inactive).
Take `CC1(C)O[C@@H]2C[C@H]3[C@@H]4CCC5=CC(=O)C=C[C@]5(C)[C@H]4[C@@H](O)C[C@]3(C)[C@]2(C(=O)CO)O1`: the remaining NAD in [2] is 10 nM (inactive). Also, the luciferase signal in [1] is 172 AU (inactive).
`CN(C)Cc1c(C(=O)NCCOc2ccc(C(=O)NO)cc2)oc2ccccc12`: the inhibition in assay [3] (at 0.5 µM) is 45.6% (inactive); in assay [3] (setting [13]), -17%; in [3] (setting [14]), 62.1%; in [3] (setting [15]), 98.2%; in assay [4] (at 0.5 µM) it was 25.5% (inactive); in assay [4] (setting [16]), 32.6%. In addition, the inhibition in assay [4] (setting [17]) was 21.9%; in assay [5] (at 0.5 µM), 99.3% (active); in assay [5] (setting [18]), 99.1%; in assay [5] (setting [19]) it was 99.5%; in assay [6] (at 0.5 µM), 49.7% (inactive); in assay [6] (setting [20]), 11.1%. Also, the inhibition in [6] (setting [21]) is 27.1%; in [7] (at 0.5 µM) it was 51.5% (inactive); in assay [7] (setting [14]), 71.4%; in [7] (setting [15]) it was 106%; in assay [8] (setting [22]) it was 111%; in [8] (at 0.5 µM), 59.3% (inactive). Also, the inhibition was 125% in assay [8] (setting [23]); 49.9% (inactive) in [9]; 45% in assay [9] (setting [24]); 44% in [9] (setting [25]); 80.7% (active) in assay [10] (at 0.5 µM); 78.9% in assay [10] (setting [26]). Also, the inhibition in assay [10] (setting [27]) came out at 81.1%; in assay [10] (single agent, at 0.05 µM), 38.5%; in assay [10] (single agent, at 5 µM) it was 96.4%.
As to `Cc1ccc([N+](=O)[O-])cc1S(=O)(=O)N(C)/N=C/c1cnc2ccc(Br)cn12`, the parasite load remaining in assay [11] is 40.5% (inactive). Further, the viability in [11] was determined as 60.2%. In addition, the inhibition is 82.3% (active) in assay [3] (at 0.5 µM); -47.5% in assay [3] (setting [13]); 77.8% in [3] (setting [14]); 97.4% in assay [3] (setting [15]); 89.7% (active) in [4] (at 0.5 µM); 91.5% in assay [4] (setting [16]). The inhibition in [4] (setting [17]) is 95.8%; in assay [5] (at 0.5 µM), 84.2% (active); in [5] (setting [18]) it was 85%; in assay [5] (setting [19]), 81.5%; in [6] (at 0.5 µM) it was 63.4% (inactive); in assay [6] (setting [20]) it was -17.5%. Further, the inhibition in assay [6] (setting [21]) is -14.7%; in [7] (at 0.5 µM) it was 63.9% (inactive); in assay [7] (setting [14]), 63.1%; in assay [7] (setting [15]), 90.7%; in assay [8] (setting [22]), 89.2%; in assay [8] (at 0.5 µM) it was 73.9% (inactive). Besides, the inhibition in assay [8] (setting [23]) is 92.4%; in assay [9] it was 83.2% (active); in assay [9] (setting [24]), 77.8%; in assay [9] (setting [25]) it was 81.3%; in [10] (at 0.5 µM), 96.9% (active); in assay [10] (setting [26]), 98.1%. Moreover, the inhibition in [10] (setting [27]) was 96.2%; in assay [10] (single agent, at 0.05 µM) it was -27.4%; in assay [10] (single agent, at 5 µM), 99.9%.
Regarding `C=C(c1ccc(C(=O)O)cc1)c1cc2c(cc1C)C(C)(C)CCC2(C)C`, in [11], the parasite load remaining is 34.5% (inactive) and the viability was 146%. The z-score in assay [12] was 0.715 (inactive).
Regarding `COc1ccc(-c2nc(N3CCOCC3)c3sc(CN(C)c4ncc(C(=O)NO)cn4)cc3n2)cn1`, the inhibition in assay [3] (at 0.5 µM) is 93% (active) and 88.4% (active); in assay [3] (setting [13]), 27.1% and 15.8%; in assay [3] (setting [14]), 91.8% and 93.4%; in [3] (setting [15]) it was 100% and 102%; in assay [4] (at 0.5 µM), 77.2% (inactive) and 40.2% (inactive); in [4] (setting [16]) it was 83.7% and 62.7%. Moreover, the inhibition is 71.6% and 16.5% in [4] (setting [17]); 99.8% (active) in [5] (at 0.5 µM); 99.7% in [5] (setting [18]); 99.9% and 99.8% in assay [5] (setting [19]); 74.5% (inactive) and 79.8% (inactive) in [6] (at 0.5 µM); 5.77% and 13.7% in assay [6] (setting [20]). In addition, the inhibition in assay [6] (setting [21]) is -4.75% and -1.55%; in assay [7] (at 0.5 µM) it was 82.2% (active) and 85.4% (active); in assay [7] (setting [14]), 93.9% and 97.3%; in [7] (setting [15]), 110% and 105%; in [8] (setting [22]), 118% and 117%; in assay [8] (at 0.5 µM), 79.8% (inactive) and 83.2% (active). Besides, the inhibition in assay [8] (setting [23]) is 127% and 131%; in assay [9], 101% (active) and 102% (active); in [9] (setting [24]), 103% and 104%; in assay [9] (setting [25]) it was 100% and 101%; in [10] (at 0.5 µM), 88.6% (active) and 47.7% (inactive); in [10] (setting [26]), 89.3% and 57.8%. The inhibition in [10] (setting [27]) is 88% and 41.7%; in assay [10] (single agent, at 0.05 µM), 21.7% and -65.8%; in [10] (single agent, at 5 µM) it was 99.3% and 99%.

As usually defined, the inhibition is the relative decrease from the control value, in per cent. One may read the viability as a read-out of living cells in per cent, often relative to untreated cells.
